The source of these data is the supplement of paper PMC13380429.

For assay [1], the system named is Vero E6 infected with SARS-CoV-2. In words: morphology score (similarity to uninfected cells); higher = more like uninfected cells. The note with it: 24 h.
For assay [2] the test system is unchanged. Description: SARS-CoV-2 infection rate relative to infected DMSO; higher = more infection, active = 60 or less. To be noted: 24 h.

Take `CN1Cc2c(N)cccc2C(c2ccccc2)C1` (stereo not given) [nomifensine] (10 µM): in assay [1], the morphology score was -0.106. For the same compound, the SARS-CoV-2 infection rate in assay [2] was 109% (inactive).
The corresponding values for `CCCCCCCC(=O)N[C@H](CN1CCCC1)[C@H](O)c1ccc2c(c1)OCCO2` [eliglustat] (10 µM) are 0.2 and 92.5% (inactive).
The corresponding values for `NCCCCCNCC12CC3CC(CC(C3)C1)C2` (10 µM) are 0.229 and 97.5% (inactive).
For the compound `CCCCCCCCCCCCCCCCCCOP(=O)([O-])OC1CC[N+](C)(C)CC1` [perifosine] (10 µM), the morphology score in assay [1] amounted to 0.116. The SARS-CoV-2 infection rate in assay [2] is 104% (inactive).
As to `CC(=O)O[C@H]1CC[C@@]2(C)C(=CC[C@@H]3[C@@H]2CC[C@]2(C)C(c4cccnc4)=CC[C@@H]32)C1` [abiraterone-acetate] (10 µM), in assay [1], the morphology score was -0.0503. The SARS-CoV-2 infection rate in assay [2] is 112% (inactive).
For `O=C(Nc1ccc(OC(F)(F)F)cc1)c1sccc1NCc1ccnc2ccccc12` (10 µM), the morphology score in assay [1] amounted to 0.0678. Also, the SARS-CoV-2 infection rate in assay [2] is 90% (inactive).
As for `COc1cccc(OC)c1-c1ccc(C[C@H](NC(=O)c2c(Cl)cccc2Cl)C(=O)O)cc1` (10 µM), in assay [1], the morphology score is -0.141. Also, the SARS-CoV-2 infection rate in assay [2] was 102% (inactive).
For `Cc1oc2nc3c(c(NC(=O)CN4CCCC4=O)c2c1C)CCCC3` (10 µM) the same measures were 0.0552 and 103% (inactive).
The corresponding values for `Cn1c(NC[C@@H](N)Cc2ccccc2)nc(-c2ccncc2)c(-c2ccc3ccccc3c2)c1=O` (10 µM) are 0.653 and 35% (active).
In assay [1], `CN(C)C(=O)n1nnnc1Cc1ccc(-c2ccccc2)cc1` (0.833333 µM) yielded a morphology score of 0.00131. Also, the SARS-CoV-2 infection rate in assay [2] is 85% (inactive).
For `NC(=O)C1=CN([C@@H]2O[C@H](COP(=O)(O)OP(=O)(O)OC[C@H]3O[C@@H](n4cnc5c(N)ncnc54)[C@H](O)[C@@H]3O)[C@@H](O)[C@H]2O)C=CC1` [coenzyme-I] (10 µM) the same measures were 0.00507 and 103% (inactive).
On to `CCn1c(-c2nonc2N)nc2cncc(C(=O)N3CC[C@H](N)C3)c21` (0.833333 µM), for which the morphology score in assay [1] stood at 0.488. Moreover, in assay [2], the SARS-CoV-2 infection rate is 87% (inactive).
For `CC(=O)O[C@H]1C(=O)[C@@]2(C)[C@H]([C@H](OC(=O)c3ccccc3)[C@]3(O)C[C@H](OC(=O)[C@H](O)[C@@H](NC(=O)c4ccccc4)c4ccccc4)C(C)=C1C3(C)C)[C@]1(OC(C)=O)CO[C@@H]1C[C@@H]2O` [paclitaxel] (10 µM) the same measures were 0.00639 and 108% (inactive).
For `CC(O)CC(=O)O` (stereo not drawn) [beta-hydroxybutyrate] (10 µM) the same measures were -0.0603 and 116% (inactive).
The corresponding values for `CCCCCOc1ccc(-c2cc(-c3ccc(C(=O)N[C@H]4C[C@@H](O)[C@@H](O)NC(=O)[C@@H]5[C@@H](O)[C@@H](C)CN5C(=O)[C@H]([C@H](O)CC(N)=O)NC(=O)[C@H]([C@H](O)[C@@H](O)c5ccc(O)c(OS(=O)(=O)O)c5)NC(=O)[C@@H]5C[C@@H](O)CN5C(=O)[C@H]([C@@H](C)O)NC4=O)cc3)no2)cc1` [micafungin] (10 µM) are 0.0545 and 94.5% (inactive).
`C#Cc1cccc(Nc2ncnc3cc4c(cc23)OCCOCCOCCO4)c1` [icotinib] (0.833333 µM): the morphology score in assay [1] was -0.00998. In addition, the SARS-CoV-2 infection rate in assay [2] was 117% (inactive).
For the compound `S=C(NC1CCCCC1)N1CCC(c2cnc[nH]2)CC1` [thioperamide] (10 µM), in assay [1], the morphology score came out at 0.083. Besides, the SARS-CoV-2 infection rate in assay [2] is 96.5% (inactive).
For `c1cc2c(c(N3CCNCC3)c1)OCCO2` [eltoprazine] (10 µM) the same measures were 0.0367 and 94.5% (inactive).
For `CN[C@@H]1[C@H](O)[C@H](NC)[C@H]2O[C@@]3(O)C(=O)C[C@@H](C)O[C@H]3O[C@@H]2[C@H]1O` [spectinomycin] (0.833333 µM) the same measures were 0.0353 and 102% (inactive).
The corresponding values for `Cc1cc(C)c(NC(=O)C2CC3CCC2C3)c(C)c1` (stereo not given) (10 µM) are -0.102 and 102% (inactive).
The compound `Cc1ccc(CC2(O)CCN(CCOc3ccc(O)cc3)CC2)cc1` (10 µM) displayed a morphology score in assay [1] of -0.0871. The SARS-CoV-2 infection rate in assay [2] was 111% (inactive).
In assay [1], `CC(C(=O)O)c1cccc(Oc2ccccc2)c1` (stereo not given) [fenoprofen] (10 µM) yielded a morphology score of 0.0202. Moreover, the SARS-CoV-2 infection rate in assay [2] was 108% (inactive).
For `Oc1nc(-c2ccc(C(F)(F)F)cc2)nc2c1CSCC2` (0.833333 µM) the same measures were 0.149 and 94% (inactive).
The corresponding values for `O=C(O)CCCCC(=O)O` [adipic-acid] (10 µM) are -0.0456 and 105% (inactive).
As for `O=C(O)/C=C\c1c[nH]cn1` [cis-Urocanic acid] (10 µM), in assay [1], the morphology score stood at 0.143. Moreover, the SARS-CoV-2 infection rate in assay [2] was 104% (inactive).
For `CC[C@H](C)[C@@H]1NC(=O)[C@H](Cc2ccc(O)cc2)NC(=O)[C@@H](N)CSSC[C@@H](C(=O)N2CCC[C@H]2C(=O)N[C@@H](CC(C)C)C(=O)NCC(N)=O)NC(=O)[C@H](CC(N)=O)NC(=O)[C@H](CCC(N)=O)NC1=O` [oxytocin] (10 µM) the same measures were -0.0591 and 110% (inactive).
`CN(C)CCn1cc(S(=O)(=O)c2cccc(F)c2)c2cccnc21` (10 µM) returned a morphology score in assay [1] of -0.0241. Also, the SARS-CoV-2 infection rate in assay [2] was 109% (inactive).
The corresponding values for `CC(=O)O[C@H]1CC[C@@]2(C)C(=CC[C@@H]3[C@@H]2CC[C@]2(C)C(=O)CC[C@@H]32)C1` [prasterone-acetate] (10 µM) are -0.259 and 110% (inactive).
The compound `Cc1cc(=O)n(-c2ccccc2)[nH]1` [N-demethylantipyrine] (10 µM) registered a morphology score in assay [1] of 0.121. Also, the SARS-CoV-2 infection rate in assay [2] is 101% (inactive).
In turn, `COc1c2occc2c(OC)c2c(=O)cc(C)oc12` [khellin] (10 µM) registered a morphology score in assay [1] of -0.102. For the same compound, in assay [2], the SARS-CoV-2 infection rate was 109% (inactive).
